# JMJD2A Tudor inh = inhibitors of human JMJD2A Tudor domain. O75164. AlphaScreen JMJD2A-Tudor / H3K4me3 peptide binding. Potency, µM (top dose mostly 114 µM), without a hit: at the highest dose activity change, negative = inhibition, actives largely listed as inhibitors. hit rate 4.4% among 390,000. AID 504339; also: % is scaled to controls: 0 for no effect and ±100 for the full control effect; nearly all actives have a fitted effect of over 50% in size
# VDR inh = vitamin D3 receptor (human) inhibition; Potency, µM, inactives show max response, negative = inhibition, usual class: inhibitors; VDR-SRC2-3 peptide fluorescence polarization, 2 h; hit rate 0.93% among 400,000; AID 504847; also: % is scaled to controls: 0 for no effect and ±100 for the full control effect
#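 FP read-out; VDR + SRC2-3 coactivator peptide; 23 nl compound by pintool; 2 h RT incubation; reagents held at 4 deg C, protected from light.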
# HP1b binding inh = inhibitors of HP1-beta chromodomain binding to methylated histone tails. P83916. AlphaScreen HP1-beta / biotin-H3K9me3 peptide binding. Potency, µM (highest dose often 114 µM), inactives show top-dose activity change, negative = inhibition, most hits filed as inhibitors. hit rate 0.56% among 390,000; also: nearly all actives have a fitted effect of over 70% in size
# Target sequence (P83916 whole entry, looked up): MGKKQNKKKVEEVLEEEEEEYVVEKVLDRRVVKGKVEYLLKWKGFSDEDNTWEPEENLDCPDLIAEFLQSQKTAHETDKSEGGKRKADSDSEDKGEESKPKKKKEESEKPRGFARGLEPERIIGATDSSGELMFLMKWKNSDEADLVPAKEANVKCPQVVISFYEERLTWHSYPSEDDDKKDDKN
#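 AlphaScreen: HP1-beta (50 nM) preformed 30 min with biotin-H3(1-18)K9me3 peptide (50 nM) in PBS pH 7.4, 0.01% Tween-20. Compound added for 30 min at RT, then streptavidin donor/nickel chelate acceptor beads (10 ug/mL) for 30 min.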
# G9a inh = G9a (human) methyltransferase inhibition; Q96KQ7; G9a H3K9 monomethylation, AlphaScreen, 2 h; Potency, µM (doses to about 102 µM), for inactives: at the highest dose activity, negative = inhibition, hits mostly inhibitors; hit rate 8.8% among 350,000; also: % is scaled to controls: 0 for no effect and ±100 for the full control effect; nearly all actives have a fitted effect of over 75% in size
# Target sequence (Q96KQ7 913-1193 limits assumed): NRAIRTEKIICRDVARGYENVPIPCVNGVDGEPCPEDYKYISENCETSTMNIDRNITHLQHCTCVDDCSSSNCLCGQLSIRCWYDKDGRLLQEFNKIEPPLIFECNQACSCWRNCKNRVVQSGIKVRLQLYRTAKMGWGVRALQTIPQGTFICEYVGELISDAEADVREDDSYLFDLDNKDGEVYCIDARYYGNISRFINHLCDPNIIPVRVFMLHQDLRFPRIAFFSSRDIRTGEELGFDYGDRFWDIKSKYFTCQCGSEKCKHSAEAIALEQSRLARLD
#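 Signal arises when biotinylated H3K9 peptide, once monomethylated, bridges streptavidin donor and antibody-captured acceptor beads. Enzyme at 20 nM was preincubated 15 min with test compounds; peptide 500 nM and SAM 20 uM then reacted for 2 h.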
# PLK1 PBD block = PLK1 (human) polo-box domain binding inhibition; P53350; Plk1 PBD binding of FITC phosphopeptide, fluorescence polarization; Potency, µM, without a hit: max response, negative = inhibition, most hits filed as inhibitors; hit rate 2.8% among 360,000; AID 720504; also: series mostly up to about 57 µM; % is scaled to controls: 0 for no effect and ±100 for the full control effect; nearly all actives have a fitted effect of over 65% in size
# BAZ2B block = BAZ2B (human) inhibition; hit rate 4.4% among 360,000; Q9UIF8; AlphaScreen BAZ2B-H3K14Ac peptide displacement; Potency, µM (doses to about 114 µM), for the others: at the top dose activity change, negative = inhibition, most hits filed as inhibitors; also: % is scaled to controls: 0 for no effect and ±100 for the full control effect; nearly all actives have a fitted effect of over 60% in size
#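 AlphaScreen displacement of biotin-H3(5-23)K14Ac peptide (50 nM final) from BAZ2B (50 nM final) in PBS pH 7.4, 0.01% Tween-20; complex preformed 30 min RT, then compounds (top 110 uM) 30 min RT, beads 20 min dark.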
# Active calls of the source: *; ? = inconclusive; nt = not tested or not shown; ! = not confirmed by another sample; [ ] = remark or other dose. In the library only some 11% were active in any assay of this set; here they are far more common. Calls follow the shape of the dose curve; as a rule, active = well fitted curve in the direction sought with a large enough effect; inconclusive = small, poorly fitted or top-dose-only effect, or another doubt; inactive = no such curve, though single readings can be large; an effect the other way counts as inactive or inconclusive. Potency is read from the fitted curve at half-maximal effect.
SMILES,JMJD2A Tudor inh,VDR inh,HP1b binding inh,G9a inh,PLK1 PBD block,BAZ2B block
CC(=O)Nc1ccc(N(C(=O)Cn2nnc3ccccc32)C(C(=O)NC2CCCC2)c2ccc(O)c(O)c2)cc1 (centres undefined),-16.7%,12.0%,-14.6%,50.1µM*,-16.2%,-18.5%
COc1ccc2[nH]c(C)c(CCNCc3cc(OC)c4c(c3)OCO4)c2c1,1.26µM*,9.5%,?,?,-11.6%,44.7µM*
COP(=S)(OC)Oc1nc(Cl)c(Cl)cc1Cl,nt,4.47µM*,nt,nt,nt,nt
C=CCn1c(O)c(C(=O)CCCCCC)c(=O)[nH]c1=O,-14.9%,7.7%,37.3%,11.5%[59 µM],-11.4%,-5.7%
Clc1ccccc1N1CCN(Cc2ccc3c(c2)OCO3)CC1,28.2µM*,-13.9%,?,-30.8%[12.7 µM],1.5%,79.4µM*
Cc1[nH]n(-c2ccccc2)c(=O)c1C(C[N+](=O)[O-])c1ccccc1Cl (centres undefined),-17.1%[11.4 µM],-19.7%,4.9%,?,15µM*,?
CCC(C)n1c(=O)[nH]c(C)c(Br)c1=O (centres undefined),nt,12.0%,nt,nt,nt,nt
O=C1/C(=C/c2ccc([N+](=O)[O-])cc2)N2CCC1CC2,-30.7%,-12.5%,-11.0%,11.2µM*,-1.9%,?
COc1ccc(/C=N/N=C(/N)N[N+](=O)[O-])c(OC)c1,-16.2%,7.1%,14.4%,18.6%[59 µM],1.5%,-1.1%
CCCc1[nH]nc2c1C(c1ccc(OC)c(Cn3nnc4ccccc43)c1)C(C#N)=C(N)O2 (centres undefined),?,?,-18.7%,-45.7%[59 µM],11.9µM*,-31.3%
O=C1CCCCC1CN1CCCCC1 (centres undefined),nt,2.3%,nt,-8.0%[12.7 µM],nt,nt
COc1ccc(CN2CCN(c3ccccc3)CC2)c(C)c1C,3.98µM*,2.6%,?,11.2µM*,2.1%,50.1µM*
NCC1OC(O[C@H]2[C@H](O)[C@@H](OC3C(O)C(N)CC(N)C3OC3OC(CO)C(O)C(O)C3N)O[C@@H]2CO)C(N)C(O)C1O (some centres undefined),nt,-1.4%,nt,5.97µM*,nt,nt
CCCC(=O)c1c(O)[nH]c(=O)[nH]c1=O,17.8µM*,-8.5%,19.5%,-34.0%[12.7 µM],-8.9%,?
CCOC(=O)Cn1c(=O)oc2cc(S(=O)(=O)NC3CCCc4ccccc43)ccc21 (centres undefined),-29.7%,13.8%,0.6%,?,-0.2%,2.9%
COc1ccc(NP2(=O)OCC(C)(N)CO2)cc1 (centres undefined),-13.2%,1.1%,16.6%,nt,0.3%,nt
Clc1ccccc1CN1CCN(c2ccccc2Cl)CC1,5.62µM*,-1.4%,?,12.6µM*,-9.7%,35.5µM*
CC(C)(O)C1C2OC(=O)C1[C@]1(O)CC3O[C@@]34C(=O)OC2[C@@]14C (some centres undefined),nt,5.0%,nt,-2.2%[2.33 µM],nt,nt
COC(=O)[C@@]1(O)C[C@@H]2O[C@@]1(C)n1c3ccccc3c3c4c(c5c6ccccc6n2c5c31)C(=O)NC4,nt,10.6%,nt,nt,nt,nt
CCOc1ccc(CCNC(=O)c2cc3c(-c4ccc(OC)c(OC)c4)nn(C)c3s2)cc1OCC,?,-3.9%,9.5%,?,nt,nt
CC1=C(O)C(=O)C=C2C1=CC=C1C2(C)CCC2(C)C3CC(C)(C(=O)O)CCC3(C)CCC12C (centres undefined),20µM*,28.2µM*,?,nt,2.12µM*,nt
O=C(N/N=C/C1C(=O)NC(=S)N(c2ccccc2)C1=O)c1cc(Br)c(O)c(Br)c1 (centres undefined),10µM*,39.8µM*,-22.2%,44.7µM*,3.36µM*,10.4%
C[C@@H](COc1ccccc1)N(CCCl)Cc1ccccc1,nt,25.1µM*,nt,1.5%[21.5 µM],nt,nt
CC(=O)O[C@H]1C2[C@@H](OC(=O)Cc3ccccc3)[C@@H](C)C[C@]2(OC(C)=O)C(=O)/C(C)=C/[C@@H]2[C@H](CC[C@@]13CO3)C2(C)C (some centres undefined),nt,11.1%,nt,nt,nt,nt
CC(C)N1CCN(Cc2ccccc2C(F)(F)F)CC1CCO (centres undefined),-12.7%,-9.0%,4.7%,19.0%,-10.8%,-14.0%
SMILES,JMJD2A Tudor inh,VDR inh,HP1b binding inh,G9a inh,PLK1 PBD block,BAZ2B block
O=C1C=C(N2CC2)c2ccccc2C1=O,nt,nt,nt,nt,15µM*,nt
C[C@@]12CCC(=O)C=C1C=C[C@H]1[C@H]3CC[C@](O)(CCC(=O)O)[C@]3(C)CC[C@@H]12,nt,-1.1%,nt,8.5%[21.5 µM],nt,nt
CCCCNC(=O)C1CCCN(Cc2nc(-c3ccc(Cl)cc3)oc2C)C1 (centres undefined),-8.8%,-8.1%,33.6%,-24.3%[59 µM],nt,?
COc1ccc(C[C@@H]2NC[C@H](O)[C@@H]2OC(C)=O)cc1,nt,0.2%,nt,10.5%[21.5 µM],nt,nt
O=C1NC(=O)N(c2ccc3c(c2)OCO3)C(=O)/C1=C\c1ccc(N2CCCCC2)o1,-11.7%,-12.3%,24.2%,-11.8%[59 µM],78.7%,-27.7%
COc1ccc(-n2c(-c3ccco3)nc3c(cnn3-c3ccc(Cl)cc3)c2=O)cc1,-24.7%,-13.3%,19.7%,?,nt,nt
O=c1c2ccccc2nc(/C=C/c2ccccc2)n1-c1ccc(O)cc1,-22.4%,15.7%,1.3%,5.4%,-10.2%,-21.2%
CCOC(=O)[C@]12Cc3cc(Cl)ccc3[C@H]1N(CC(=O)OC)C(=O)c1ccccc12,nt,nt,nt,nt,4.23µM*,nt
O=C(Nc1ccc(OC(F)(F)F)cc1)Oc1ccccc1N1CCCCC1,-1.3%,-19.5%,45.7%,nt,-16.7%,-0.8%
CC[N+](CC)(CC)CCOc1cccc(OCC[N+](CC)(CC)CC)c1OCC[N+](CC)(CC)CC,22.4µM*,8.9%,25.1%,5.32µM*!,-10.5%,-38.3%
CN1CCN(c2ccccc2NC(=O)c2ccc(-c3ccc(Cl)c(Cl)c3)o2)CC1,50.1µM*,-10.8%,-1.5%,49.0%,4.1%,-7.1%
Ic1ccccc1CNC1C2CCN(CC2)C1C(c1ccccc1)c1ccccc1 (centres undefined),nt,-12.5%,nt,2µM*,nt,nt
COc1ccc(NC2CC(=O)N(C(C)C)C2=O)cc1 (centres undefined),-20.1%,-9.7%,26.7%,22.4µM*,-10.2%,-27.0%
O=c1[nH]c(=S)[nH]c(O)c1N=Nc1cc2c(cc1[N+](=O)[O-])OCO2,-12.2%[57.1 µM],?,-26.3%,50.1µM*,-14.2%,-31.1%
O=C1c2ccccc2C(=O)c2c1ccc1c(=O)n(-c3ccccc3)[nH]c21,-21.2%,-8.1%,-5.8%,3.16µM*,7.6%,-25.8%
NC(=O)CN1CC(O)CC1=O (centres undefined),nt,-2.4%,nt,1.2%[59 µM],nt,nt
O=C(CF)NC(NC(=S)Nc1cccc([N+](=O)[O-])c1)C(Cl)(Cl)Cl (centres undefined),-28.2%,-9.9%,19.8%,35.5µM*,-19.9%,-38.9%
CCCN1CCc2cccc3c2C1Cc1ccc(O)c(O)c1-3 (centres undefined),nt,-0.9%,nt,1µM*,nt,nt

# High-throughput results as filed in PubChem BioAssay.
